# In article PMC5540273 (PLoS ONE, 2017):
# Legend:
# Details in all cases: concentration: 1 μM, replicates: in singlicate; n = 1
# [1] = test system: PRKCD
# [2] = test system: PRKCE
# [3] = test system: PRKCH
# [4] = test system: PRKCI
# [5] = test system: PRKCQ
# [6] = test system: PRKD1
# [7] = test system: PRKD2
# [8] = test system: PRKD3
# [9] = test system: PRKG1
# [10] = test system: PRKG2
# 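Further: KINOMEscan kinase panel screen.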
Compound,%Inh [1] [%],%Inh [2] [%],%Inh [3] [%],%Inh [4] [%],%Inh [5] [%],%Inh [6] [%],%Inh [7] [%],%Inh [8] [%],%Inh [9] [%],%Inh [10] [%]
Fc1cccc(COc2ccc(Nc3ncnc4nn5ccccc5c34)cc2Cl)c1 [GW689066],0,0,0,25,7,0,0,0,0,0
Cc1ccc(C)c(NC(=O)NCCNc2ccnc(Nc3ccc(F)cc3)n2)c1 [GSK1379878],0,0,0,0,0,1,0,0,0,0
Cl.c1ccc(Cn2ccc3cc(Nc4ncnc5ccccc45)ccc32)cc1 [GW275568],0,8,0,31,11,0,18,13,0,28
O=C(Nc1n[nH]c2nc(-c3ccco3)c(Br)cc12)c1ccc(CN2CCCC2)cc1.O=C(O)[C@H](O)[C@@H](O)C(=O)O [SB-742352],0,2,17,0,0,0,30,0,0,0
CCc1nc(-c2cccc(C)c2)c(-c2ccnc(NC(=O)c3ccccc3)c2)s1,20,2,4,2,0,0,0,0,0,0
Cc1ccc(O)cc1Nc1cc(C(F)(F)F)nc2ccc(-c3ccncc3)cc12 [GW630823],0,0,0,0,0,3,0,29,7,0
CCc1nc(-c2cccc(N(C)S(=O)(=O)c3ccccc3)c2)c(-c2ccnc(Nc3ccc(N4CCN(C(C)=O)CC4)nc3)n2)s1 [GSK1645895],0,0,0,0,15,3,12,9,0,0
O=C(Nc1ccccc1)Nc1ccc(Oc2ccc3nccn3n2)cc1,10,0,0,19,0,24,6,0,13,0
Nc1nc(-c2ccccn2)c(-c2ccnc3ccccc23)s1 [GW548057],0,26,9,26,3,36,25,15,17,9
Cl.Cn1ccc(-c2cccc(Nc3ccnc4cc(-c5nccs5)ccc34)c2)n1 [GW525701],0,10,14,0,0,0,0,14,22,0
COc1ccc(Nc2nccc(N3CCC(NC(=O)Nc4ccc5c(c4)OCO5)C3)n2)cc1 (stereo not shown) [GSK1379745],8,10,12,25,2,1,0,25,20,0
CCCc1ccc(S(=O)(=O)NC2CCN(c3ccnc(Nc4ccc(OC)cc4)n3)C2)cc1 (stereo not shown) [GSK1379737],0,9,0,11,0,0,3,9,0,0
Fc1ccc(-c2ncn(CCCNCc3ccccc3)c2-c2ccncc2)cc1,0,26,0,0,30,20,0,27,7,0
O=C(Nc1ccccc1F)NC1CCN(c2ccnc(Nc3ccc(F)cc3)n2)C1 (stereo not shown) [GSK1379722],0,13,30,10,23,0,0,0,0,0
Nc1nc(-c2ccc3c(N)n[nH]c3c2)cc(N2CCC[C@@H](C(=O)Nc3ccccc3)C2)n1.O=C(O)C(F)(F)F.O=C(O)C(F)(F)F [GSK2288359],0,0,0,12,7,0,1,5,13,29
CC(C)(C)c1ccc(-n2cnc3c(N)ncnc32)cc1 [SKF-97263],6,13,29,1,15,0,0,55,11,0
Cl.c1ccc(Cn2ncc3cc(Nc4ncnc5ccccc45)ccc32)cc1 [GW273749],0,0,0,0,0,0,2,22,5,0

Compound,%Inh [1] [%],%Inh [2] [%],%Inh [3] [%],%Inh [4] [%],%Inh [5] [%],%Inh [6] [%],%Inh [7] [%],%Inh [8] [%],%Inh [9] [%],%Inh [10] [%]
O=C(CCO)NCCn1ccc2ncnc(Nc3ccc(Oc4cccc(C(F)(F)F)c4)c(Cl)c3)c21,0,6,0,0,0,0,5,0,13,0
CCn1c(-c2ccncc2)nc2cnccc21 [SB-735216],0,37,12,46,8,0,4,0,2,8
COc1ccc(-c2oc3ncnc(N)c3c2-c2ccc(OC)cc2)cc1 [SB-589132],0,28,4,35,0,30,0,0,0,0
CNc1nccc(-c2c(-c3ccc(F)cc3)ncn2CCCN2CCOCC2)n1 [SB-222516],1,5,0,20,0,0,0,0,14,16
Cc1cc(N2CCC(NS(=O)(=O)c3ccc(F)cc3)CC2)nc(Nc2cccc(C#N)c2)n1.O=C(O)C(F)(F)F [GSK1653537],3,0,27,12,19,35,31,43,3,0
Fc1ccc(Nc2nccc(-c3c(-c4ccc(Cl)cc4)nn4ncccc34)n2)cc1F [GW829058],0,18,0,22,0,0,0,9,3,17
CSc1ccc(NC2=C(c3ccccc3Cl)C(=O)NC2=O)cc1 [SB-342411],26,0,7,0,0,5,2,28,0,13
Cc1ccc(NC(=O)c2cccc(C#N)c2)cc1-c1ccc(C(=O)Nc2ccncc2)cc1 [GSK1398463],7,5,27,0,0,0,12,31,2,0
Nc1nccc2scc(-c3ccc4c(c3)CCN4C(=O)Cc3cc(F)ccc3F)c12 [GSK2587663],0,0,16,1,24,0,18,16,9,2
Clc1cc(Nc2ncnc3cc[nH]c23)ccc1OCc1ccccn1,13,8,0,9,34,0,3,0,10,22
Fc1cccc(COc2ccc(Nc3ncnc4sc(-c5ccc[nH]5)cc34)cc2Cl)c1 [GW707818],0,14,100,9,0,26,54,0,0,10
COC(=O)c1c(-c2ccccc2)c2cc(Cl)ccc2c(=O)n1Cc1ccc(S(C)(=O)=O)cc1,0,0,0,8,19,33,0,0,0,12
FC(F)(F)c1cc(Nc2nccc(-c3c(-c4ccc(Cl)cc4)nn4ncccc34)n2)ccc1Cl [GW829351],0,17,0,0,3,0,0,0,23,0
Clc1ccc(-c2cc(-c3c[nH]nc3-c3ccccn3)ccn2)cc1 [GW681251],0,26,4,0,0,56,31,25,0,10
N#Cc1ccc(Oc2ccc(Nc3ncnc4cc[nH]c34)cc2Cl)cc1,0,0,22,12,19,0,10,0,0,30
Cn1cc(-c2ccc3c(c2)CCN3C(=O)Cc2cccc(C(F)(F)F)c2)c2c(N)ncnc21 [GSK2606414],1,0,23,15,0,0,0,42,19,0
CC(C)N1CCC(n2cnc(-c3ccc(F)cc3)c2-c2ccnc(N)n2)CC1 [SB-223132],9,0,0,29,0,18,0,0,2,2
